According to PubChem BioAssay AID1159580 (chemical genetic matrix, 2015):
Where “and” joins values, the source holds several entries; their conditions need not be identical. Equal values may be shown once. Out of some 5,500 compounds screened, about 2,000 (36%) were called active. Inconclusive results (about 18%) are left out. Rule as the data show it: active = normalized growth mostly below about 0.91 (no sharp cut-off); inconclusive = no clear call, values can overlap the other calls; inactive = mostly above about 0.92. Some of the results follow.

Assay: chemical genetic growth profiling, strain panel (AID 1159580);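 also: tested at 20 µM; growth read once vehicle control cultures reached saturation at 30 °C; 1 = growth at the plate median or of vehicle wells; lower values mean less growth of the strain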
Conditions: S. cerevisiae deletion strains, growth OD

Measured: normalized growth

CC(=O)O[C@H]1C[C@@H](OC(C)=O)C(C)(C)C2CC(=O)[C@]3(C)C(CC[C@@]4(C)[C@H](C(=O)O)OC(=O)C5OC543)[C@]21C (stereo partly specified)
inactive: locus YAL021C, strain ccr4, active compounds read low 0.96 | locus YAL026C, strain drs2, active compounds read low 0.98 | locus YAL030W, strain snc1, active compounds read low 1.02 | locus YBL061C, strain skt5, active compounds read low 0.995 | locus YBR009C, strain hhf1, active compounds read low 0.988 | locus YBR021W, strain FUR4, active compounds read low 1.03 | locus YBR023C, strain chs3, active compounds read low 1.01 | locus YBR171W, strain sec66, active compounds read low 0.984 | locus YBR229C, strain ROT2, active compounds read low 0.964 | locus YBR231C, strain swc5, active compounds read low 0.988 | locus YBR279W, strain paf1, active compounds read low 1.01 | locus YCL011C, strain gbp2, active compounds read low 0.982 | locus YCL016C, strain dcc1, active compounds read low 0.974 | locus YCL029C, strain bik1, active compounds read low 0.979 | locus YCL061C, strain MRC1, active compounds read low 0.987 | locus YCL069W, strain vba3, active compounds read low 0.991 | locus YCR088W, strain abp1, active compounds read low 1 | locus YDL005C, strain med2, active compounds read low 0.966 | locus YDL035C, strain GPR1, active compounds read low 0.977 | locus YDL040C, strain nat1, active compounds read low 0.995 | locus YDL074C, strain BRE1, active compounds read low 1.04 | locus YDL101C, strain DUN1, active compounds read low 0.991 | locus YDL134C, strain PPH21, active compounds read low 1.05 | locus YDL185W, strain tfp1, active compounds read low 0.965 | locus YDL192W, strain arf1, active compounds read low 0.968 | locus YDR001C, strain nth1, active compounds read low 0.994 | locus YDR069C, strain doa4, active compounds read low 0.994 | locus YDR101C, strain arx1, active compounds read low 0.983 | locus YDR137W, strain rgp1, active compounds read low 0.991 | locus YDR159W, strain sac3, active compounds read low 1.03 | locus YDR162C, strain NBP2, active compounds read low 1.01 | locus YDR195W, strain ref2 0.936 | locus YDR297W, strain sur2, active compounds read low 0.993 | locus YDR318W, strain mcm21, active compounds read low 0.987 | locus YDR334W, strain swr1, active compounds read low 0.976 | locus YDR335W, strain msn5, active compounds read low 0.987 | locus YDR388W, active compounds read low 0.989 | locus YDR392W, strain spt3, active compounds read low 1 | locus YDR502C, strain sam2, active compounds read low 1.02 | locus YEL003W, strain gim4, active compounds read low 0.994 | locus YEL037C, strain rad23, active compounds read low 0.995 | locus YEL061C, strain CIN8 (second series), active compounds read low 0.993 | locus YEL061C, strain CIN8, active compounds read low 0.979 | locus YER015W, strain faa2, active compounds read low 0.987 | locus YER016W, strain bim1, active compounds read low 0.987 | locus YER110C, active compounds read low 0.979 | locus YER111C, strain swi4, active compounds read low 0.987 | locus YER155C, strain BEM2 (second series), active compounds read low 0.992 | locus YER155C, strain BEM2, active compounds read low 0.996 | locus YER167W, strain BCK2, active compounds read low 0.988 | locus YFR010W, strain ubp6, active compounds read low 1.02 | locus YGL078C, strain dbp3, active compounds read low 1.02 | locus YGL086W, strain mad1, active compounds read low 1 | locus YGL167C, strain pmr1, active compounds read low 0.993 | locus YGL173C, strain kem1, active compounds read low 0.997 | locus YGL227W, strain vid30, active compounds read low 0.993 | locus YGL240W, strain doc1, active compounds read low 0.974 | locus YGL248W, strain PDE1, active compounds read low 1.01 | locus YGL253W, strain hxk2, active compounds read low 0.988 | locus YGR135W, strain pre9, active compounds read low 1.06 | locus YGR252W, strain gcn5, active compounds read low 1.07 | locus YHR013C, strain ard1, active compounds read low 0.97 | locus YHR027C, strain rpn1, active compounds read low 0.988 | locus YHR030C, strain SLT2, active compounds read low 0.981 and 1.01 | locus YHR079C, strain IRE1 (second series), active compounds read low 0.983 | locus YHR079C, strain IRE1, active compounds read low 1.03 | locus YHR094C, strain hxt1, active compounds read low 0.992 | locus YHR129C, strain ARP1, active compounds read low 0.987 | locus YHR142W, strain chs7, active compounds read low 0.98 | locus YHR200W, strain rpn10, active compounds read low 1.02 | locus YIL066C, strain RNR3, active compounds read low 0.957 | locus YIL073C, strain SPO22, active compounds read low 0.996 | locus YIL125W, strain kgd1, active compounds read low 0.992 | locus YIR030C, strain dcg1, active compounds read low 0.986 | locus YJL092W, strain hpr5, active compounds read low 0.994 | locus YJL095W, strain BCK1 (second series), active compounds read low 0.983 | locus YJL095W, strain BCK1, active compounds read low 1.08 and 1.01 | locus YJL115W, strain asf1, active compounds read low 0.978 | locus YJL129C, strain trk1, active compounds read low 0.987 | locus YJL134W, strain LCB3, active compounds read low 0.978 | locus YJL154C, strain vps35, active compounds read low 0.978 | locus YJL164C, strain tpk1, active compounds read low 1.02 | locus YJL166W, strain qcr8, active compounds read low 0.977 | locus YJL168C, strain set2, active compounds read low 0.996 | locus YJL187C, strain SWE1 (second series), active compounds read low 1.01 | locus YJL187C, strain SWE1, active compounds read low 0.984
